From PubChem BioAssay (NCATS)
Inconclusive results are not listed. Values without a mark were called inactive. Calls of active or inactive are those of the source. Calls come from the whole dose curve; as a rule, active = well fitted inhibition curve with a large enough effect; inconclusive = small, poorly fitted or top-dose-only effect; inactive = flat fitted curve, though single readings scatter.

Experiments:
HaCat [1] = assay: Cytotoxic Profiling of Annotated Libraries Using Quantitative High-Throughput Screening (AID 1296008); details: Five cell lines viability, CellTiter-Glo ATP luminescence, 48-72 h; max response: hits give low values; for max response: % is set by controls: 0 for no effect and ±100 for the full control effect
In short: (§1)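 Compounds were pin-transferred onto cells and incubated 48 or 72 hr at 37 degree Celsius, 95% humidity. CellTiter-Glo was added, plates sat 10 min at room temperature, then ATP-coupled luminescence was imaged as the viability read-out.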

NIH3T3 = assay: as above; details: Five cell lines viability, CellTiter-Glo ATP luminescence, 48-72 h; max response: hits give low values
In short: as §1

MCC-13 = assay: qHTS assay to identify novel small-molecules to repurpose for Merkel cell carcinoma treatment (AID 1296009); details: MCC and control cell lines, CellTiter-Glo viability, 72 h; series mostly up to 46 µM
In short: (§2)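 qHTS format: cells treated with library compounds in DMSO across 8 (NPC) or 11 (MIPE) concentrations. Readout after 72 hr at 37 degree celsius was CellTiter-Glo luminescence.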

MCC-26 = assay: as above; details: MCC and control cell lines, CellTiter-Glo viability, 72 h; series mostly up to 46 µM
In short: as §2

HACAT [2] = assay: as above; details: MCC and control cell lines, CellTiter-Glo viability, 72 h; at 44.8 µM (top of the series) unless noted
In short: as §2

KB-3-1 = assay: Cytotoxic Profiling of Annotated Libraries Using Quantitative High-Throughput Screening (AID 1296008); details: Five cell lines viability, CellTiter-Glo ATP luminescence, 48-72 h; max response: hits give low values; for max response: % is set by controls: 0 for no effect and ±100 for the full control effect
In short: as §1

P93_24 = assay: qHTS profiling for inhibitors of Plasmodium falciparum proliferation (AID 504749); details: P. falciparum in erythrocytes, SYBR Green DNA, 72 h; series mostly up to 28.7 µM
In short: (§3)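 Parasite proliferation within erythrocytes, 72 h exposure. Endpoint: SYBR Green I fluorescence after overnight lysis at room temperature. Controls: 0.29 uM artemisinin, DMSO.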

P94_40 = assay: as above; details: P. falciparum in erythrocytes, SYBR Green DNA, 72 h; series mostly up to 28.7 µM
In short: as §3

PAD = assay: as above; details: P. falciparum in erythrocytes, SYBR Green DNA, 72 h; series mostly up to 28.7 µM
In short: as §3

PC15 = assay: as above; details: P. falciparum in erythrocytes, SYBR Green DNA, 72 h; series mostly up to 28.7 µM
In short: as §3

PC26 = assay: as above; details: P. falciparum in erythrocytes, SYBR Green DNA, 72 h; series mostly up to 28.7 µM
In short: as §3

PC49 = assay: as above; details: P. falciparum in erythrocytes, SYBR Green DNA, 72 h; series mostly up to 28.7 µM
In short: as §3

SC27B = assay: as above; details: P. falciparum in erythrocytes, SYBR Green DNA, 72 h; series mostly up to 28.7 µM
In short: as §3

TAB109 = assay: as above; details: P. falciparum in erythrocytes, SYBR Green DNA, 72 h; series mostly up to 28.7 µM
In short: as §3

TAB165 = assay: as above; details: P. falciparum in erythrocytes, SYBR Green DNA, 72 h; series mostly up to 28.7 µM
In short: as §3

W2 = assay: as above; details: P. falciparum in erythrocytes, SYBR Green DNA, 72 h; series mostly up to 28.7 µM
In short: as §3

TAB113 = assay: as above; details: P. falciparum in erythrocytes, SYBR Green DNA, 72 h; series mostly up to 28.7 µM
In short: as §3

HEK293 = assay: Cytotoxic Profiling of Annotated Libraries Using Quantitative High-Throughput Screening (AID 1296008); details: Five cell lines viability, CellTiter-Glo ATP luminescence, 48-72 h; max response: hits give low values; for max response: % is set by controls: 0 for no effect and ±100 for the full control effect
In short: as §1

HEK293T = assay: qHTS assay to identify novel small-molecules to repurpose for Merkel cell carcinoma treatment (AID 1296009); details: MCC and control cell lines, CellTiter-Glo viability, 72 h; at 44.8 µM (top of the series) unless noted
In short: as §2
Note: nearly all actives have a fitted effect of over 60% in size.
Potency is the fitted concentration of half-maximal effect.

CCCC(=O)O[C@]1(C(=O)CC)CC[C@H]2[C@@H]3CCC4=CC(=O)CC[C@]4(C)[C@H]3[C@@H](O)C[C@@]21C
max response (HaCat [1]): -13.1% | max response (NIH3T3): -5.79% | Potency (MCC-13): inactive | Potency (MCC-26): inactive

Nc1nc2ccccc2n1Cc1ccc(F)cc1
outcome (HaCat [1]): inactive | outcome (NIH3T3): inactive | outcome (HACAT [2]): inactive | Potency (MCC-13): inactive

Cc1cccc(N(C)C(=S)Oc2ccc3c(c2)CCC3)c1
max response (HaCat [1]): -7.13% | max response (KB-3-1): -1.52% | max response (NIH3T3): -6.52% | Potency (MCC-13): inactive | Potency (MCC-26): inactive

CC(CC1c2ccccc2CCc2ccccc21)CN(C)C (stereo not given)
max response (HaCat [1]): 1.42% | Potency (MCC-13): inactive | Potency (MCC-26): inactive

N#C/C(=C1/SC[C@@H](c2ccc(Cl)cc2Cl)S1)n1ccnc1
max response (HaCat [1]): -0.746% | max response (NIH3T3): -5.57% | Potency (MCC-26): inactive

CCCCCC(=O)O[C@]1(C(C)=O)CC[C@H]2[C@@H]3CCC4=CC(=O)CC[C@]4(C)[C@H]3CC[C@@]21C
Potency (MCC-26): inactive

Clc1ccc2c(c1)N=C(N1CCNCC1)c1ccccc1N2
max response (HaCat [1]): 2.45%

O=C(OCC(O)CO)c1ccccc1Nc1ccnc2c(C(F)(F)F)cccc12 (stereo not given)
max response (HaCat [1]): -6.27% | max response (NIH3T3): -7.27% | Potency (MCC-13): inactive | Potency (MCC-26): inactive

CCCc1c2oc(C(=O)O)cc(=O)c2cc2c(=O)cc(C(=O)O)n(CC)c12
outcome (HACAT [2]): inactive | Potency (MCC-13): inactive | Potency (MCC-26): inactive

CC(NCCC(c1ccccc1)c1ccccc1)c1ccccc1 (stereo not given)
Potency (P93_24): 12.6 µM (active) | Potency (P94_40): 11.2 µM (active) | Potency (PAD): 12.6 µM (active) | Potency (PC15): 11.2 µM (active) | Potency (PC26): 8.49 µM (active) | Potency (PC49): 5.01 µM (active) | Potency (SC27B): 11.2 µM (active) | Potency (TAB109): 12.6 µM (active) | Potency (TAB165): 11.2 µM (active) | Potency (W2): 4.26 µM (active) | max response (KB-3-1): -10.5%

C[C@H]1C[C@H]2[C@@H]3CCC4=CC(=O)C=C[C@]4(C)[C@H]3C(=O)C[C@]2(C)[C@@]1(O)C(=O)CO
max response (HaCat [1]): -5.83% | outcome (NIH3T3): inactive | Potency (MCC-13): inactive | Potency (MCC-26): inactive

O=S(=O)(O)c1ccc2nc(-c3ccccc3)[nH]c2c1
Potency (P93_24): inactive | Potency (P94_40): inactive | Potency (PAD): inactive | Potency (PC15): inactive | Potency (PC26): inactive | Potency (PC49): inactive | Potency (SC27B): inactive | Potency (TAB109): inactive | Potency (TAB113): inactive | Potency (TAB165): inactive | Potency (W2): inactive | max response (HaCat [1]): -12.3% | Potency (MCC-13): inactive | Potency (MCC-26): inactive

CN1CCCN(C(c2ccccc2)c2ccc(Cl)cc2)CC1 (stereo not given)
Potency (P93_24): 7.08 µM (active) | Potency (PAD): 5.62 µM (active) | Potency (PC49): 5.01 µM (active) | Potency (TAB165): 7.94 µM (active) | Potency (W2): 1.2 µM (active) | max response (KB-3-1): 0.505% | Potency (MCC-26): inactive

COC(=O)c1cc(Cl)ccc1NS(=O)(=O)C(F)(F)F
max response (HaCat [1]): -18% | max response (NIH3T3): -7.02% | Potency (MCC-13): inactive

NCC(=O)O
max response (HaCat [1]): -52.5% | max response (KB-3-1): -10.5% | max response (NIH3T3): -6.02% | Potency (MCC-13): inactive | Potency (MCC-26): inactive

O=C(Nc1ccc(Cl)cc1)Nc1ccc(Cl)c(Cl)c1
Potency (P93_24): 3.55 µM (active) | Potency (P94_40): 2.82 µM (active) | Potency (PAD): 2.24 µM (active) | Potency (PC15): 2.51 µM (active) | Potency (PC26): 1.51 µM (active) | Potency (PC49): 2.24 µM (active) | Potency (SC27B): 2.24 µM (active) | Potency (TAB109): 3.55 µM (active) | Potency (TAB113): 2.24 µM (active) | Potency (TAB165): 1.78 µM (active) | Potency (W2): 3.01 µM (active) | Potency (HEK293): 7.5 µM (active)

C[C@H](N)C(=O)N[C@@H](C)C(=O)NC1[C@H]2CN(c3nc4c(cc3F)c(=O)c(C(=O)O)cn4-c3ccc(F)cc3F)C[C@@H]12 (stereo not given in full)
max response (HaCat [1]): 0.555% | Potency (MCC-13): inactive | Potency (MCC-26): inactive

CN1CCC(N(Cc2cccs2)c2ccccc2)CC1
max response (HaCat [1]): -4.44% | max response (KB-3-1): -11.3% | max response (NIH3T3): -5.48% | Potency (MCC-13): inactive | Potency (MCC-26): inactive

CN1CCC(Nc2ncc3ncnc(Nc4ccc(F)c(Cl)c4)c3n2)CC1
Potency (P93_24): 7.08 µM (active) | Potency (P94_40): 8.91 µM (active) | Potency (TAB109): 11.2 µM (active) | Potency (TAB165): 11.2 µM (active) | Potency (W2): 5.36 µM (active) | Potency (HaCat [1]): 0.237 µM (active) | max response (KB-3-1): -0.0832% | Potency (MCC-13): inactive | Potency (MCC-26): inactive

CCC[C@H](N[C@@H](C)C(=O)N1[C@H](C(=O)O)C[C@@H]2CCCC[C@@H]21)C(=O)OCC
max response (HaCat [1]): 1.07% | max response (NIH3T3): -9.35% | Potency (MCC-13): inactive | Potency (MCC-26): inactive

CN=C(N)NC(=O)Nc1c(C)cccc1C
outcome (HACAT [2]): inactive | Potency (MCC-13): inactive | Potency (MCC-26): inactive

CCCCC/C=C\C/C=C\CCCCCCCC(=O)NC(C)c1ccccc1 (stereo not given)
max response (HaCat [1]): -11.3% | max response (NIH3T3): -26.3% | Potency (MCC-13): inactive | Potency (MCC-26): inactive

CN1CCCN=C1/C=C/c1cccs1
outcome (HACAT [2]): inactive | outcome (HEK293T): inactive | Potency (MCC-13): inactive | Potency (MCC-26): inactive

O=C(CCC1CCN(Cc2ccccc2)CC1)c1ccc2c(c1)NCCCC2
max response (HaCat [1]): 2.9% | max response (KB-3-1): -12.9% | Potency (MCC-13): inactive | Potency (MCC-26): inactive

CCOC(=O)N1CCC(n2c(=O)[nH]c3cc(Cl)ccc32)CC1
max response (HaCat [1]): -12.1% | max response (NIH3T3): 3.06% | Potency (MCC-13): inactive | Potency (MCC-26): inactive

NC(N)=NCCCCN=C(N)N
max response (KB-3-1): -9.65%

CCC1(c2cnc[nH]2)Cc2ccccc2C1
Potency (MCC-13): inactive

COc1c(C)c2c(c(O)c1C/C=C(\C)CCC(=O)OCCN1CCOCC1)C(=O)OC2
max response (HaCat [1]): -40.9% | Potency (MCC-13): 0.944 µM (active)

CC(C)C[C@H](NC(=O)CNC(=O)[C@H](Cc1ccc(O)cc1)NC(=O)[C@H](CO)NC(=O)[C@H](Cc1c[nH]c2ccccc12)NC(=O)[C@H](Cc1cnc[nH]1)NC(=O)[C@@H]1CCC(=O)N1)C(=O)N[C@@H](CCCN=C(N)N)C(=O)N1CCC[C@H]1C(=O)NCC(N)=O (stereo in doubt)
Potency (MCC-13): inactive | Potency (MCC-26): inactive
